Data: PubChem BioAssay AID1159580 (chemical genetic matrix, 2015)
Values joined by “and” are separate entries in the source; they are usually repeats but may differ in a detail not shown here. Equal entries are not always repeated. The whole screen tested about 5,500 compounds, of which about 2,000 (36%) were called active. Inconclusive results (about 18%) are left out. No stated cut-off is given here; in the data, active means normalized growth mostly below about 0.91 (no sharp cut-off); inconclusive means no clear call, values can overlap the other calls; inactive means mostly above about 0.92. This is one part of the list.

Assay: chemical genetic growth profiling, strain panel (AID 1159580);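 further: tested at 20 µM; growth read once vehicle control cultures reached saturation at 30 °C; 1 = growth at the plate median or of vehicle wells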
Conditions: growth OD
[1] = S. cerevisiae deletion strains, locus YGR078C, strain PAC10, stronger effect = lower value
[2] = S. cerevisiae deletion strains, locus YGR229C, strain SMI1, stronger effect = lower value
[3] = S. cerevisiae deletion strains, locus YJR075W, strain HOC1, stronger effect = lower value
[4] = S. cerevisiae deletion strains, locus YMR263W, strain SAP30, stronger effect = lower value
[5] = S. cerevisiae deletion strains, locus YMR307W, strain GAS1, stronger effect = lower value
[6] = S. cerevisiae deletion strains, locus YNL153C, strain GIM3, stronger effect = lower value
[7] = S. cerevisiae deletion strains, locus YNL322C, strain KRE1, stronger effect = lower value
[8] = S. cerevisiae deletion strains, locus YPL055C, strain LGE1, stronger effect = lower value
[9] = S. cerevisiae deletion strains, locus YAL013W, strain DEP1, stronger effect = lower value
[10] = S. cerevisiae deletion strains, locus YBR229C, strain ROT2, stronger effect = lower value
[11] = S. cerevisiae deletion strains, locus YCL061C, strain MRC1, stronger effect = lower value
[12] = S. cerevisiae deletion strains, locus YDL101C, strain DUN1, stronger effect = lower value
[13] = S. cerevisiae deletion strains, locus YDR150W, strain NUM1, stronger effect = lower value
[14] = S. cerevisiae deletion strains, locus YEL061C, strain CIN8, stronger effect = lower value
[15] = S. cerevisiae deletion strains, locus YHR030C, strain SLT2, stronger effect = lower value
[16] = S. cerevisiae deletion strains, locus YHR087W, strain rtc3, stronger effect = lower value
[17] = S. cerevisiae deletion strains, locus YJL187C, strain SWE1, stronger effect = lower value
[18] = S. cerevisiae deletion strains, locus YJR043C, strain POL32, stronger effect = lower value
[19] = S. cerevisiae deletion strains, locus YKL190W, strain CNB1, stronger effect = lower value
[20] = S. cerevisiae deletion strains, locus YLR039C, strain RIC1, stronger effect = lower value
[21] = S. cerevisiae deletion strains, locus YLR058C, strain SHM2 (second series), stronger effect = lower value
[22] = S. cerevisiae deletion strains, locus YLR085C, strain ARP6, stronger effect = lower value
[23] = S. cerevisiae deletion strains, locus YLR262C, strain YPT6, stronger effect = lower value
[24] = S. cerevisiae deletion strains, locus YML094W, strain GIM5, stronger effect = lower value
[25] = S. cerevisiae deletion strains, locus YMR219W, strain ESC1, stronger effect = lower value
[26] = S. cerevisiae deletion strains, locus YNL298W, strain CLA4 (second series), stronger effect = lower value
[27] = S. cerevisiae deletion strains, locus YNR030W, strain Alg12, stronger effect = lower value
[28] = S. cerevisiae deletion strains, locus YPL241C, strain CIN2, stronger effect = lower value
[29] = S. cerevisiae deletion strains, locus YPR135W, strain CTF4, stronger effect = lower value

Measured: normalized growth

c1ccc(C2CN3CCSC3=N2)cc1 (stereo not drawn)
inactive: S. cerevisiae deletion strains, locus YAL040C, strain CLN3, stronger effect = lower value 0.985 and 1 | S. cerevisiae deletion strains, locus YCL061C, strain MRC1 (second series), stronger effect = lower value 0.997 and 1.02 | S. cerevisiae deletion strains, locus YDR363W, strain ESC2, stronger effect = lower value 1.02 and 1.04 | S. cerevisiae deletion strains, locus YER002W, strain NOP16, stronger effect = lower value 0.991 and 1.03 | [1] 1 | [2] 1.04 | [3] 1.04 and 1.01 | [4] 1.01 | [5] 1.02 and 1 | [6] 1.02 | S. cerevisiae deletion strains, locus YNL175C, strain NOP13, stronger effect = lower value 0.984 and 1 | S. cerevisiae deletion strains, locus YNL197C, strain WHI3, stronger effect = lower value 0.977 and 1.01 | S. cerevisiae deletion strains, locus YNL224C, strain SQS1, stronger effect = lower value 0.999 and 1.01 | [7] 1.02 | S. cerevisiae deletion strains, locus YOR083W, strain WHI5 (second series), stronger effect = lower value 0.983 and 1.03 | [8] 1.05

Cc1cccc(N2C(=O)C3C4C=CC(C4)C3C2=O)n1 (stereo not drawn)
inactive: [9] 0.994 | [10] 0.993 | [11] 0.985 | [12] 0.989 | [13] 0.987 | [14] 0.987 | [1] 1.01 | [15] 0.999 | [16] 0.971 | [17] 0.995 | [18] 1.01 | [3] 0.989 | [19] 0.991 | [20] 0.977 | [21] 0.992 | [22] 0.987 | [23] 0.998 | [24] 0.983 | [25] 0.992 | [4] 0.987 | [6] 1 | [26] 1.01 | [7] 1.01 | [27] 1 | [8] 0.991 | [28] 1.01 | [29] 1.03 | S. cerevisiae strains, strain wild type, stronger effect = lower value 0.999

O=C1CCC(=O)N1CNc1ccccc1OC(F)(F)F
inactive: [9] 0.968 | [10] 0.994 | [11] 1.01 | [12] 0.963 | S. cerevisiae deletion strains, locus YDL134C, strain PPH21, stronger effect = lower value 0.999 | [13] 1.02 | [14] 0.984 | [1] 0.996 | [2] 0.998 | [15] 1.04 | [16] 0.989 | [17] 1 | [18] 1 | [3] 0.997 | [19] 0.999 | [20] 0.991 | [21] 0.992 | [22] 1.02 | [23] 1.05 | [24] 1.02 | [25] 0.993 | [4] 1.03 | [5] 1.2 | S. cerevisiae deletion strains, locus YNL128W, strain TEP1, stronger effect = lower value 0.993 | [6] 1.01 | [26] 0.971 | [7] 0.983 | [27] 1 | [8] 1.07 | [28] 1.02 | [29] 0.92

Cc1cccc(NCN2C(=O)CCC2=O)n1
inactive: [9] 0.968 | [10] 0.996 | [12] 0.956 | [13] 0.959 | [14] 0.982 | [1] 0.965 | [15] 0.821 | [16] 1.06 | [18] 0.972 | [3] 0.987 | [21] 0.97 | [22] 0.95 | [24] 0.932 | [25] 0.992 | [4] 1.01 | [5] 1.22 | [6] 0.98 | [26] 0.938 | [7] 0.983 | [27] 0.977 | [8] 1 | [28] 0.96 | [29] 0.978
active: [20] 0.643 | [23] 0.572

CC1=CC(C)(C)NC(=S)N1
inactive: [9] 1.01 | [10] 1.01 | [12] 1 | [13] 0.981 | [14] 1.01 | [1] 1 | [2] 1.02 | [15] 1.06 | [16] 1 | [18] 1 | [3] 1.01 | [19] 1.01 | [20] 1.01 | [21] 1 | [22] 0.984 | [23] 1.05 | [24] 0.996 | [25] 1 | [4] 1.02 | [6] 0.997 | [26] 1 | [7] 1.01 | [27] 1.01 | [8] 0.984 | [28] 1.03 | [29] 1.06

Oc1ccc(-n2nnnc2SCc2ccc(OC(F)(F)F)cc2)cc1
inactive: S. cerevisiae deletion strains, locus YAR019C, strain CDC15, stronger effect = lower value 0.974 | S. cerevisiae deletion strains, locus YBL105C, strain PKC1, stronger effect = lower value 0.971 | S. cerevisiae deletion strains, locus YBR135W, strain CKS1, stronger effect = lower value 0.979 | S. cerevisiae deletion strains, locus YBR136W, strain MEC1, stronger effect = lower value 0.975 | S. cerevisiae deletion strains, locus YBR160W, strain CDC28, stronger effect = lower value 0.971 | S. cerevisiae deletion strains, locus YDL017W, strain CDC7, stronger effect = lower value 0.982 | S. cerevisiae deletion strains, locus YDL028C, strain MPS1, stronger effect = lower value 0.979 | [12] 0.988 | S. cerevisiae deletion strains, locus YDL108W, strain KIN28, stronger effect = lower value 0.972 | S. cerevisiae deletion strains, locus YDL132W, strain cdc53, stronger effect = lower value 0.984 | S. cerevisiae deletion strains, locus YDL214C, strain PRR2, stronger effect = lower value 0.815 | S. cerevisiae deletion strains, locus YDR052C, strain DBF4, stronger effect = lower value 0.984 | S. cerevisiae deletion strains, locus YDR054C, strain cdc34, stronger effect = lower value 0.968 | S. cerevisiae deletion strains, locus YDR226W, strain ADK1, stronger effect = lower value 0.98 | S. cerevisiae deletion strains, locus YDR477W, strain SNF1, stronger effect = lower value 0.783 | S. cerevisiae deletion strains, locus YER123W, strain YCK3, stronger effect = lower value 0.651 | S. cerevisiae deletion strains, locus YER133W, strain GLC7, stronger effect = lower value 0.767 | S. cerevisiae deletion strains, locus YFL009W, strain cdc4, stronger effect = lower value 0.975 | S. cerevisiae deletion strains, locus YFL029C, strain CAK1, stronger effect = lower value 0.97 | S. cerevisiae deletion strains, locus YFR003C, strain YPI1, stronger effect = lower value 0.98 | S. cerevisiae deletion strains, locus YFR019W, strain FAB1, stronger effect = lower value 0.794 | S. cerevisiae deletion strains, locus YFR028C, strain CDC14, stronger effect = lower value 0.97 | S. cerevisiae deletion strains, locus YGR040W, strain KSS1, stronger effect = lower value 0.747 | S. cerevisiae deletion strains, locus YGR092W, strain DBF2, stronger effect = lower value 0.663 | S. cerevisiae deletion strains, locus YHR079C, strain IRE1, stronger effect = lower value 0.563 | S. cerevisiae deletion strains, locus YHR082C, strain KSP1, stronger effect = lower value 0.617 | S. cerevisiae deletion strains, locus YHR205W, strain SCH9, stronger effect = lower value 0.867 | S. cerevisiae deletion strains, locus YIL147C, strain SLN1, stronger effect = lower value 0.984 | S. cerevisiae deletion strains, locus YJL095W, strain BCK1, stronger effect = lower value 0.597 | S. cerevisiae deletion strains, locus YJL128C, strain PBS2, stronger effect = lower value 0.932 | S. cerevisiae deletion strains, locus YJL157C, strain FAR1, stronger effect = lower value 0.832 | S. cerevisiae deletion strains, locus YJR016C, strain ILV3, stronger effect = lower value 0.977 | S. cerevisiae deletion strains, locus YJR066W, strain TOR1 (second series), stronger effect = lower value 0.738 | S. cerevisiae deletion strains, locus YJR066W, strain TOR1, stronger effect = lower value 0.647 | S. cerevisiae deletion strains, locus YKL067W, strain YNK1, stronger effect = lower value 0.794 | S. cerevisiae deletion strains, locus YKL193C, strain SDS22, stronger effect = lower value 0.978 | S. cerevisiae deletion strains, locus YKL203C, strain TOR2, stronger effect = lower value 0.803 | S. cerevisiae deletion strains, locus YLR133W, strain CKI1, stronger effect = lower value 0.835 | S. cerevisiae deletion strains, locus YLR403W, strain SFP1, stronger effect = lower value 0.828 | S. cerevisiae deletion strains, locus YML070W, strain DAK1, stronger effect = lower value 0.703 | S. cerevisiae deletion strains, locus YMR001C, strain CDC5, stronger effect = lower value 0.97 | S. cerevisiae deletion strains, locus YMR205C, strain PFK2 (second series), stronger effect = lower value 0.782 | S. cerevisiae deletion strains, locus YMR277W, strain FCP1, stronger effect = lower value 0.981 | S. cerevisiae deletion strains, locus YNL006W, strain LST8, stronger effect = lower value 0.981 | S. cerevisiae deletion strains, locus YNL020C, strain ARK1, stronger effect = lower value 0.805 | S. cerevisiae deletion strains, locus YNL161W, strain CBK1, stronger effect = lower value 0.976 | S. cerevisiae deletion strains, locus YNL183C, strain NPR1, stronger effect = lower value 0.635 | S. cerevisiae deletion strains, locus YNL207W, strain RIO2, stronger effect = lower value 0.97 | S. cerevisiae deletion strains, locus YNL222W, strain SSU72, stronger effect = lower value 0.966 | S. cerevisiae deletion strains, locus YNL307C, strain MCK1 (second series), stronger effect = lower value 0.791 | S. cerevisiae deletion strains, locus YOL078W, strain AVO1, stronger effect = lower value 0.978 | S. cerevisiae deletion strains, locus YOL136C, strain PFK27, stronger effect = lower value 0.75 | S. cerevisiae deletion strains, locus YOR061W, strain CKA2, stronger effect = lower value 0.772 | S. cerevisiae deletion strains, locus YOR119C, strain RIO1, stronger effect = lower value 0.806 | S. cerevisiae deletion strains, locus YOR329C, strain SCD5, stronger effect = lower value 0.986 | S. cerevisiae deletion strains, locus YPL031C, strain PHO85, stronger effect = lower value 0.725 | S. cerevisiae deletion strains, locus YPL209C, strain IPL1, stronger effect = lower value 0.977 | S. cerevisiae deletion strains, locus YPR025C, strain CCL1, stronger effect = lower value 0.975 | S. cerevisiae deletion strains, locus YPR106W, strain ISR1, stronger effect = lower value 0.971 | S. cerevisiae deletion strains, locus YPR111W, strain DBF20, stronger effect = lower value 0.967 | S. cerevisiae deletion strains, strain NNK1, stronger effect = lower value 0.979 | S. cerevisiae deletion strains, strain TSCII, stronger effect = lower value 0.983
active: S. cerevisiae deletion strains, locus YGR052W, strain FMP48, stronger effect = lower value 0.577 | [15] 0.554 | S. cerevisiae deletion strains, locus YKL048C, strain ELM1, stronger effect = lower value 0.635 | S. cerevisiae deletion strains, locus YKL101W, strain HSL1, stronger effect = lower value 0.716 | S. cerevisiae deletion strains, locus YLR113W, strain HOG1, stronger effect = lower value 0.523 | S. cerevisiae deletion strains, locus YOR231W, strain MKK1, stronger effect = lower value 0.509 | S. cerevisiae deletion strains, locus YPL153C, strain RAD53, stronger effect = lower value 0.599 | S. cerevisiae deletion strains, locus YPL204W, strain HRR25, stronger effect = lower value 0.622 | S. cerevisiae deletion strains, locus YPL256C, strain CLN2, stronger effect = lower value 0.467

CC(=O)NN(C)c1ccc(C(F)(F)F)cc1[N+](=O)[O-]
inactive: [9] 1.01 | [10] 1.01 | [12] 1 | [13] 0.991 | [14] 1.02 | [1] 1 | [15] 1.11 | [16] 1.01 | [17] 1.02 | [18] 1.01 | [3] 1 | [19] 1.01 | [20] 1 | [21] 1.01 | [22] 1.04 | [23] 0.986 | [24] 1.02 | [25] 1.01 | [4] 1.01 | [6] 1.01 | [26] 1.01 | [7] 1.01 | [27] 1.02 | [8] 0.989 | [28] 1.02 | [29] 1.07
